ERp5 block: inhibitors of ERp5-driven insulin aggregation, primary screen, biochemical, turbidity, absorbance 650 nm, single point. Protein disulfide-isomerase A6 (Homo sapiens), Q15084. AID 651711, 2012. inhibition, % at 9.99 µM. actives 0.05% (n = 350,000). 90 min;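 active = mean replicate inhibition above about 25%, with every replicate also reaching it, limit read from the data, passing the limit was not always enough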
Rtt109 Vps75: inhibitors of C. albicans Rtt109/Vps75 HAT, primary screen, biochemical, ThioGlo CoA-SH fluorescence, plate reader; Histone acetyltransferase RTT109 (Candida albicans (strain SC5314 / ATCC MYA-2876)), …; purified Rtt109/Vps75, 4 h; inhibition, % at 34.9 µM; actives 0.16% (n = 330,000);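 active = inhibition of at least 50% in every replicate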
Target sequence (Q5AAJ8 whole entry, looked up): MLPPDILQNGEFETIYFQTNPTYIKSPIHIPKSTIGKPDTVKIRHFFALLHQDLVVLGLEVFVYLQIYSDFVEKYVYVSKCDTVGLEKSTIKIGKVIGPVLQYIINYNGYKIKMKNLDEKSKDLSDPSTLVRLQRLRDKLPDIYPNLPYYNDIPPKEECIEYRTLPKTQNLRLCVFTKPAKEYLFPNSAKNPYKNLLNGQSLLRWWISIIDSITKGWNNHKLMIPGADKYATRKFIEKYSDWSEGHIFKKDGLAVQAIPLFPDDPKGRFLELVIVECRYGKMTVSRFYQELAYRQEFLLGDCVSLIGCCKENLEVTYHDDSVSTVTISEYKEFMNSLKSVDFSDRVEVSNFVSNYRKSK
PDI inh: inhibitors of human PDI, primary screen, biochemical, turbidity, single point, plate reader; Protein disulfide-isomerase (Homo sapiens), P07237; PDI insulin aggregation turbidity, A650, 90 min; inhibition, % at 10 µM; actives 0.052% (n = 350,000); AID 588391, 2011;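 active = mean inhibition across replicates of 30% or more, whatever share of single replicates reach that level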
SIRT5 block: SIRT5 desuccinylase inhibitors, primary screen, biochemical, fluorescence imaging, single point, set 5; NAD-dependent protein deacylase sirtuin-5, mitochondrial (Homo sapiens), Q9NXA8; Purified SirT5, succinyl-peptide AMC, trypsin-coupled fluorescence; inhibition, % at 15 µM; actives 1.1% (n = 330,000); AID 652115, 2013; in the data active = inhibition above about 15%
DENV2 CPE rescue: inhibitors of DENV2 cytopathic effect, primary screen, cell-based, plate reader, single concentration; actives 1.7% (n = 350,000); CPE inhibition, % at 9.99 µM; DENV2-infected cells, cytopathic effect rescue; in the data active = CPE inhibition above about 20%, passing the limit was not always enough; tested in BHK-21 cells;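 note: 0% = median of neutral control wells and 100% = median of positive control wells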
* hit, by the source's call. Rows were chosen to be rich in hits. Some 2.3% of all compounds tested hit in one or more screens of this group.

What do the screens show for `CC1(C(=O)Nc2cccc(OC(F)(F)F)c2)Cc2c(-c3cccc(C(N)=O)c3)ccnc2O1` (configuration not stated)?
ERp5 block: -1; PDI inh: -6; SIRT5 block: 0; DENV2 CPE rescue: 21*

Results for C[C@H](CO)N1C[C@H](C)[C@H](CN(C)C(=O)c2ccc3c(c2)OCO3)Oc2ncc(C#CCN(C)C)cc2C1=O ?
ERp5 block: 3; SIRT5 block: -3; DENV2 CPE rescue: 25*

Results for CC(=O)Nc1ccc(OCCCN2CCC(C(O)(c3ccccc3)c3ccccc3)CC2)cc1 ?
ERp5 block: 2; SIRT5 block: -4; DENV2 CPE rescue: 34*

What do the screens show for `CCOC(=O)c1ccc(N=C2C(=S)N(c3ccc(C(=O)OCC)cc3)C(=N)N2/N=C/c2ccccc2)cc1`?
Rtt109 Vps75: 64*; PDI inh: -6

What do the screens show for `COc1cccc(NC(=O)N2CC(=O)N3[C@@H](CO)[C@@H](c4ccc(C#CC5CCCC5)cc4)[C@@H]3C2)c1`?
ERp5 block: -3; SIRT5 block: 10; DENV2 CPE rescue: -7

Results for O=S(=O)(NC[C@H]1N[C@@H](CO)[C@H]1c1ccc(C2=CCCC2)cc1)c1ccccc1 ?
ERp5 block: -1; SIRT5 block: 2; DENV2 CPE rescue: 32*

Results for CCCNC(=O)NC[C@@H]1[C@@H](c2ccc(C3=CCCC3)cc2)[C@@H](CO)N1C(=O)CC ?
ERp5 block: -2; SIRT5 block: 11; DENV2 CPE rescue: 116*

Results for COc1cccc(-c2ccc([C@H]3[C@H]4CNCC(=O)N4[C@H]3CO)cc2)c1 ?
ERp5 block: 5; SIRT5 block: 4; DENV2 CPE rescue: 22*

How did O=C(Nc1ccc(S(=O)(=O)NC2=NCCCCC2)cc1)c1cccs1 do in these assays?
ERp5 block: -7; Rtt109 Vps75: 0; PDI inh: -1; SIRT5 block: 5; DENV2 CPE rescue: 65*

What do the screens show for `O=C1C(Cl)=C(N2CCOCC2)C(=O)N1c1ccccc1Cl`?
ERp5 block: 2; Rtt109 Vps75: 162*; PDI inh: 4; SIRT5 block: -3; DENV2 CPE rescue: -2

What do the screens show for `COCCn1c(SCC(=O)Nc2ccc3c(c2)OCCO3)nnc1C(C)C`?
ERp5 block: 0; Rtt109 Vps75: -8; PDI inh: -3; SIRT5 block: 0; DENV2 CPE rescue: 22*

How did CC(C)(CO)CNC(=O)CCc1nnc(Cc2ccc(-c3ccccc3)cc2)o1 do in these assays?
ERp5 block: 1; Rtt109 Vps75: 3; PDI inh: 1; SIRT5 block: 26*; DENV2 CPE rescue: 2

How did CO[C@H]1CN(C)C(=O)c2cc(NC(=O)Nc3cc(Cl)cc(Cl)c3)ccc2OC[C@@H](C)NC[C@H]1C do in these assays?
SIRT5 block: 103*

Results for C[C@H]1CN([C@@H](C)CO)C(=O)c2cccc(NS(=O)(=O)c3ccc(F)cc3)c2O[C@@H]1CN(C)S(=O)(=O)c1cn(C)cn1 ?
ERp5 block: 1; SIRT5 block: 2; DENV2 CPE rescue: -1

Results for C[C@@H]1CCCCO[C@H](CN(C)C(=O)Nc2ccccc2)[C@@H](C)CN([C@@H](C)CO)C(=O)c2cc(NC(=O)c3ccncc3)ccc2O1 ?
ERp5 block: 0; SIRT5 block: 2; DENV2 CPE rescue: -5

Results for CS(=O)(=O)N1[C@H](C#N)[C@H](c2ccccc2-c2ccccc2F)[C@@H]1CO ?
ERp5 block: 1; SIRT5 block: 0; DENV2 CPE rescue: 14

Results for CO[C@H]1CN(C)C(=O)c2cc(NC(C)=O)ccc2OC[C@H](C)N(C(=O)C2CCCCC2)C[C@@H]1C ?
ERp5 block: 0; SIRT5 block: 0; DENV2 CPE rescue: -1

How did OC(CN1CCN(c2cccc(Cl)c2)CC1)c1ccccc1 (configuration not stated) do in these assays?
ERp5 block: -2; Rtt109 Vps75: -2; PDI inh: -16; SIRT5 block: -12; DENV2 CPE rescue: 9

Results for COc1ccc(S(=O)(=O)N2CC[C@@H]3[C@H]2c2cc(C#Cc4ccccc4OC)ccc2N[C@@H]3CO)cc1 ?
ERp5 block: -5; SIRT5 block: 13; DENV2 CPE rescue: 46*

Results for COc1c2c(cc3oc(C)cc(=O)c13)OC(C(C)(C)OC1OC(CO)C(O)C(O)C1O)C2 (configuration not stated) ?
ERp5 block: 8; Rtt109 Vps75: 6; PDI inh: 0; SIRT5 block: -2; DENV2 CPE rescue: inconclusive

What do the screens show for `COc1ccc(-n2sc3ccc(F)cc3c2=O)cc1`?
ERp5 block: 4; Rtt109 Vps75: 159*; PDI inh: -4; SIRT5 block: -7; DENV2 CPE rescue: -4

Results for COC(=O)c1cn(C(=O)c2ccccc2Cl)c2ccccc12 ?
ERp5 block: 11; PDI inh: -11; SIRT5 block: 26*; DENV2 CPE rescue: 0

Results for CC(=O)Nc1ccc2c(c1)C(=O)N(C)[C@H]1CC[C@H](CC(=O)NCc3ccc4c(c3)OCO4)O[C@H]1CO2 ?
DENV2 CPE rescue: 0

Results for COc1ccc(S(=O)(=O)N(C)C[C@H]2OCCCC[C@@H](C)Oc3ccc(NC(=O)Nc4ccc(F)cc4)cc3C(=O)N([C@@H](C)CO)C[C@H]2C)cc1 ?
ERp5 block: 4; SIRT5 block: 17*; DENV2 CPE rescue: -1

How did CCc1nnc(N2C(=O)c3ccccc3C2(O)c2ccccc2)s1 (configuration not stated) do in these assays?
ERp5 block: -2; Rtt109 Vps75: -4; PDI inh: -4; SIRT5 block: 14; DENV2 CPE rescue: 41*

How did C/C=C/c1ccc([C@H]2[C@H]3CN(Cc4ccccc4)CC(=O)N3[C@H]2CO)cc1 do in these assays?
ERp5 block: 0; SIRT5 block: -6; DENV2 CPE rescue: 2

Results for CC(C)C[C@@H](CN=[N+]=[N-])N1CCN(C)CCC1=O ?
ERp5 block: -1; Rtt109 Vps75: 0; PDI inh: -3; SIRT5 block: -2; DENV2 CPE rescue: -13

Screening data from PubChem BioAssay.
